Reference: PubChem BioAssay (NCI)
About 79,000 compounds went through this panel and 15% of them were active in at least one assay; those are over-represented in the sample as a whole. Calls of active or inactive are those of the source. Rule as the data show it: active = growth inhibition above about 70%; inactive = the rest.

Legend:
[1] = NCI Yeast Anticancer Drug Screen. Data for the rad50 strain (AID 155);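 also: 0% = growth of vehicle-only cultures of the same strain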; conditions: S. cerevisiae rad50 strain growth inhibition, stronger effect = higher value
Summary of the method: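 Cells are treated with compound, grown, and their growth is then scored against vehicle-only cultures of the same repair-deficient yeast strain.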

[2] = NCI Yeast Anticancer Drug Screen. Data for the mec2-1 strain (AID 157); conditions: S. cerevisiae mec2-1 strain, stronger effect = higher value
Summary of the method: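 Each compound was tested on mec2-1 yeast, a strain altered in DNA damage repair or cell cycle control. Growth inhibition is reported relative to vehicle.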

[3] = NCI Yeast Anticancer Drug Screen. Data for the sgs1 mgt1 strain (AID 161);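 also: 0% = growth of cultures given vehicle only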; conditions: S. cerevisiae sgs1 mgt1 strain, stronger effect = higher value
Summary of the method: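 Mutant yeast exposed to compound; growth scored against vehicle-only wells.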

[4] = NCI Yeast Anticancer Drug Screen. Data for the cln2 rad14 strain (AID 165);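 also: 0% = growth equal to vehicle treated cultures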; conditions: S. cerevisiae cln2 rad14 strain, stronger effect = higher value
Summary of the method: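 Test compounds were added to cln2 rad14 yeast cultures; inhibition of growth was then determined by comparison with vehicle treatment.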

[5] = NCI Yeast Anticancer Drug Screen. Data for the bub3 strain (AID 167); conditions: S. cerevisiae bub3 mutant strain, stronger effect = higher value
Summary of the method: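 Part of a panel of yeast mutants defective in DNA damage repair or cell cycle regulation. Each strain is grown with compound, and inhibition is calculated relative to solvent-treated cultures.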

[6] = NCI Yeast Anticancer Drug Screen. Data for the mlh1 rad18 strain (AID 175); conditions: S. cerevisiae mlh1 rad18 strain growth inhibition, stronger effect = higher value
Summary of the method: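 Inhibition values reflect reduced growth of mutant yeast versus vehicle-treated controls following compound exposure; the mutations affect DNA damage repair.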

[7] = at 5.0 µM (retest, dose inferred, filed as 0.5)
[8] = at 50.0 µM (retest, dose inferred, filed as 5.0)

Measured: growth inhibition

CCC1C(c2ccccc2O)c2cc3c(cc2OC1N1CCOCC1)OCO3 (stereo not given)
active: [1]; [8] 98% | [1]; at 50.0 µM 85.9% | [2]; [8] 99% | [2]; at 50.0 µM 88.3% | [3]; [8] 98% | [3]; at 50.0 µM 88.2% | [4]; [8] 99% | [4]; at 50.0 µM 88.9% | [5]; [8] 99% | [5]; at 50.0 µM 88.8% | [6]; [8] 98% | [6]; at 50.0 µM 91.2%
inactive: [1]; [7] -18% | [2]; [7] -32% | [3]; [7] -42% | [4]; [7] 9% | [5]; [7] -50% | [6]; [7] -13%

COc1ccc2c(c1)CCC1OC(c3cccnc3)OC21 (stereo not given)
active: [3]; at 50.0 µM 75.8% | [6]; at 50.0 µM 70.9%
inactive: [1]; [7] -1% | [1]; [8] 18% | [1]; at 50.0 µM 65.8% | [2]; [7] -19% | [2]; [8] -4% | [2]; at 50.0 µM 36.9% | [3]; [7] -3% | [3]; [8] 8% | [4]; [7] -5% | [4]; [8] 11% | [4]; at 50.0 µM 55% | [5]; [7] 10% | [5]; [8] 25% | [5]; at 50.0 µM 30.6% | [6]; [7] -10% | [6]; [8] -15%

O=S1(=O)C=C(c2ccccc2)S(=O)(=O)C=C1c1ccccc1
active: [1]; [8] 85% | [1]; at 50.0 µM 89% | [2]; [8] 76% | [2]; at 50.0 µM 89.7% | [3]; at 50.0 µM 95.2% | [4]; [8] 94% | [5]; [8] 81% | [5]; at 50.0 µM 91.8% | [6]; [8] 85% | [6]; at 50.0 µM 91.2%
inactive: [1]; [7] -1% | [2]; [7] 3% | [3]; [7] 0% | [3]; [8] 63% | [4]; [7] 0% | [4]; at 50.0 µM 57.9% | [5]; [7] -5% | [6]; [7] 0%

COC(=O)/C(Br)=C(\Br)c1ccccc1
inactive: [1]; [7] 6% | [1]; [8] 13% | [1]; at 50.0 µM -11.4% | [2]; [7] 6% | [2]; [8] 6% | [2]; at 50.0 µM 24.1% | [3]; [7] 14% | [3]; [8] -6% | [3]; at 50.0 µM 36.7% | [4]; [7] 2% | [4]; [8] 6% | [4]; at 50.0 µM -18.6% | [5]; [7] 0% | [5]; [8] 21% | [5]; at 50.0 µM 52.8% | [6]; [7] 22% | [6]; [8] 40% | [6]; at 50.0 µM 21.7%

OCC1OC(NC(=S)NCSCCC(F)(F)C(F)(F)C(F)(F)C(F)(F)C(F)(F)C(F)(F)F)C(O)C(O)C1O (stereo not given)
active: [1]; at 50.0 µM 80.8% | [2]; at 50.0 µM 93.5% | [3]; at 50.0 µM 93.6% | [5]; at 50.0 µM 95.1% | [6]; at 50.0 µM 92.3%
inactive: [1]; [7] 17% | [1]; [8] -21% | [2]; [7] 7% | [2]; [8] 19% | [3]; [7] 36% | [3]; [8] 36% | [4]; [7] 22% | [4]; [8] 37% | [4]; at 50.0 µM 66.4% | [5]; [7] 7% | [5]; [8] -8% | [6]; [7] 22% | [6]; [8] -3%

O=C1NC(=Nc2ccccc2)C(=Nc2ccccc2)N1c1ccccc1
active: [1]; [8] 99% | [1]; at 50.0 µM 87.8% | [2]; [8] 98% | [2]; at 50.0 µM 90.8% | [3]; [8] 99% | [3]; at 50.0 µM 85.6% | [4]; [8] 94% | [4]; at 50.0 µM 85.8% | [5]; [8] 99% | [5]; at 50.0 µM 89.5% | [6]; [8] 99% | [6]; at 50.0 µM 85.9%
inactive: [1]; [7] -8% | [2]; [7] -7% | [3]; [7] -7% | [4]; [7] -33% | [5]; [7] -36% | [6]; [7] -2%

CCCNC(=O)C(=O)NNc1ccccc1
active: [4]; [8] 79% | [4]; at 50.0 µM 73.5% | [5]; [8] 95% | [5]; at 50.0 µM 70.7% | [6]; [8] 95% | [6]; at 50.0 µM 90.1%
inactive: [1]; [7] 7% | [1]; [8] 64% | [1]; at 50.0 µM 66.8% | [2]; [7] 6% | [2]; [8] 62% | [2]; at 50.0 µM 59.1% | [3]; [7] 10% | [3]; [8] 55% | [3]; at 50.0 µM 57% | [4]; [7] 11% | [5]; [7] -2% | [6]; [7] 14%

Cc1ccc(NNC(=O)C(O)C(O)C(O)C(O)CO)cc1 (stereo not given)
active: [1]; [7] 98% | [1]; [8] 98% | [2]; [7] 99% | [2]; [8] 99% | [3]; [7] 99% | [3]; [8] 99% | [4]; [7] 99% | [4]; [8] 99% | [5]; [7] 98% | [5]; [8] 99% | [6]; [7] 99% | [6]; [8] 99%
inactive: [1]; at 50.0 µM -2.2% | [2]; at 50.0 µM 2.6% | [3]; at 50.0 µM 7.85% | [4]; at 50.0 µM 41.8% | [5]; at 50.0 µM 8.25% | [6]; at 50.0 µM 1.2%

Cc1cnc(Sc2c([N+](=O)[O-])ncn2C)nc1
active: [1]; at 50.0 µM 71.8% | [2]; at 50.0 µM 98.2% | [5]; at 50.0 µM 99.5% | [6]; at 50.0 µM 80.1%
inactive: [1]; [7] 3% | [1]; [8] 8% | [2]; [7] 6% | [2]; [8] 7% | [3]; [7] 3% | [3]; [8] 9% | [3]; at 50.0 µM 63.7% | [4]; [7] 0% | [4]; [8] 7% | [4]; at 50.0 µM 41.5% | [5]; [7] 1% | [5]; [8] 4% | [6]; [7] -1% | [6]; [8] 3%

S=C(S)NCCN1CCNCC1
active: [4]; at 50.0 µM 73.8%
inactive: [1]; [7] 9% | [1]; [8] -14% | [1]; at 50.0 µM 36.8% | [2]; [7] -20% | [2]; [8] -10% | [2]; at 50.0 µM -38.1% | [3]; [7] 0% | [3]; [8] -16% | [3]; at 50.0 µM -27.9% | [4]; [7] -3% | [4]; [8] 1% | [5]; [7] -6% | [5]; [8] -11% | [5]; at 50.0 µM -40.6% | [6]; [7] -4% | [6]; [8] -1% | [6]; at 50.0 µM -10.3%
